# In PubChem BioAssay (NCI):
# Compounds without any hit were thinned out: in the full panel of roughly 83,000, 20% have a hit.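 Each cell line was grown in a 96-well plate and treated with one concentration of compound for 48 hours. Values below 10 were considered active.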 Values without a mark were called inactive. Calls of active or inactive are those of the source.
# Columns and labels:
# Assay in all cases: NCI-60 one-dose screen, 48 h (100 = growth as untreated, 0 = no growth, -100 = all killed)
# Details in all cases: 10 µM unless noted
# DU-145 prostate = test system: DU-145 prostate
# K-562 leukemia = test system: K-562 leukemia
# MALME-3M melanoma = test system: MALME-3M melanoma
# MDA-MB-231 breast = test system: MDA-MB-231 breast
# RXF 393 renal = test system: RXF 393 renal
# SF-268 CNS = test system: SF-268 CNS
# SF-295 CNS = test system: SF-295 CNS
# SF-539 CNS = test system: SF-539 CNS
# UACC-257 melanoma = test system: UACC-257 melanoma
# M14 melanoma = test system: M14 melanoma
# HCT-15 colon = test system: HCT-15 colon
# HT29 colon = test system: HT29 colon
# SNB-75 CNS = test system: SNB-75 CNS
# SNB-19 CNS = test system: SNB-19 CNS
# U251 CNS = test system: U251 CNS
# PC-3 prostate = test system: PC-3 prostate
# SK-MEL-5 melanoma = test system: SK-MEL-5 melanoma
# UACC-62 melanoma = test system: UACC-62 melanoma
# LOX IMVI melanoma = test system: LOX IMVI melanoma
# SK-MEL-28 melanoma = test system: SK-MEL-28 melanoma
SMILES,growth (DU-145 prostate),growth (K-562 leukemia),growth (MALME-3M melanoma),growth (MDA-MB-231 breast),growth (RXF 393 renal),growth (SF-268 CNS),growth (SF-295 CNS),growth (SF-539 CNS),growth (UACC-257 melanoma),growth (M14 melanoma),growth (HCT-15 colon),growth (HT29 colon),growth (SNB-75 CNS),growth (SNB-19 CNS),growth (U251 CNS),growth (PC-3 prostate),growth (SK-MEL-5 melanoma),growth (UACC-62 melanoma),growth (LOX IMVI melanoma),growth (SK-MEL-28 melanoma)
S=C(Nc1ccc(Cl)cc1)c1ccccn1,105%,90%,85.2%,93.1%,97.8%,96.5%,91.4%,102%,91.1%,103%,98.1%,94.1%,79.7%,92.2%,88.6%,85.6%,94.1%,82.5%,88.4%,107%
COC(=O)/C=C1\SC(=Nc2ccc(C(F)(F)F)cc2)N(CCc2c[nH]c3ccccc23)C1=O,-65.4% (active),-0.591% (active),-89.6% (active),-63.7% (active),-70.2% (active),-3.91% (active),-81.4% (active),-91.2% (active),-50.3% (active),-45.6% (active),-71.4% (active),-34.1% (active),59.2%,-51.7% (active),-87.8% (active),-61.1% (active),-88.8% (active),-62.5% (active),-97% (active),-58.9% (active)
CNS(=O)(=O)c1cccc(-c2ccc3c4c(n(C)c(=O)c3c2)-c2ccccc2C4=O)c1,20.7%,41.3%,55%,87.1%,96.5%,58.6%,24.1%,53.8%,96.3%,60.1%,30.5%,45.8%,65.9%,31.3%,23.2%,73.4%,48.3%,56.3%,35.1%,93%
COc1cc2c(cc1OCCCOc1cc3c(cc1OC)C(=O)N1CC(F)(F)C[C@H]1C=N3)N=C[C@@H]1CC(F)(F)CN1C2=O,17%,9.11% (active),-57.6% (active),16%,-65.5% (active),30.4%,8.54% (active),-27.9% (active),34.9%,-0.895% (active),94.4%,11.8%,-8.01% (active),24.3%,18%,3.21% (active),-77.3% (active),-71.2% (active),16%,-1.8% (active)
O=C(O)c1ccc(-n2cc(/C=N/Nc3ccc(Cl)cc3Cl)c(-c3ccccc3)n2)cc1,93.6%,87.8%,92.3%,81.7%,97.9%,81.8%,74.7%,82%,116%,88.1%,72%,94.9%,88.4%,101%,90.5%,80.7%,87.1%,96.2%,91.9%,103%
CCCCCCCc1n(Cc2ccc3ccccc3c2)c2ccccc2[n+]1Cc1ccc2ccccc2c1,-94.7% (active),-67.3% (active),-67.2% (active),-81.2% (active),-72.1% (active),-74.9% (active),-92% (active),-88.9% (active),-76.5% (active),-72% (active),-80% (active),-84.3% (active),-86.8% (active),-77.9% (active),-79.8% (active),-88.7% (active),-92.8% (active),-89.6% (active),-75.1% (active),-85.4% (active)
CCCCn1c(=O)c(/C=C/C(=O)/C=C/c2ccc(O)c(OC)c2)cc2ccc(Cl)cc21,19.3%,6.69% (active),30.2%,-11.2% (active),-15.4% (active),29.9%,30.2%,52.6%,32.1%,5.1% (active),9.41% (active),-41.7% (active),54.8%,38.3%,3.33% (active),27.2%,3.38% (active),2.4% (active),-51.3% (active),38.8%
O=C1C(=O)c2c(nc3ccc(Br)cn23)-c2ccccc21,-100% (active),-59.8% (active),-97.9% (active),-20.1% (active),-94.1% (active),-71.7% (active),-100% (active),-99.1% (active),-99% (active),-92.9% (active),-75.7% (active),-29.1% (active),-95.3% (active),-86.4% (active),-100% (active),-63.4% (active),-97.6% (active),-87.6% (active),-76.6% (active),-60% (active)
O=C(O)COc1ccc2c(=O)c3sc4c(=O)c5ccccc5c(=O)c4c3c(=O)c2c1,-89.6% (active),24.9%,-75.4% (active),45.2%,49.3%,44.7%,-97% (active),-45.7% (active),-3.61% (active),-95.6% (active),-75% (active),-37.4% (active),-42% (active),0.0814% (active),29.8%,54%,-99.6% (active),-91.4% (active),-37.6% (active),-16.2% (active)
NC(=O)c1ccc(C2C3=C(CCCC3=O)OC3=C2C(=O)c2ccccc2C3=O)cc1 (stereo not given),12.1%,5.5% (active),-16.3% (active),5.67% (active),60%,9.54% (active),42.9%,0.536% (active),-7.13% (active),-0.786% (active),53.8%,29.7%,-1.57% (active),49.6%,0.896% (active),12.3%,-93.9% (active),-38.8% (active),-19.3% (active),59.6%
OCCNc1nc(NCCO)nc(Nc2ccc(C3=NN(c4cc(Cl)cc(Cl)c4)C(c4ccccc4)C3)cc2)n1 (stereo not given),45.8%,18.4%,59.2%,42.1%,11%,50.8%,10%,38%,91.2%,46.2%,27.5%,9.1% (active),52.5%,58.7%,27.2%,24.5%,51.7%,20.9%,-36.9% (active),49.9%
O=C1C(Cl)=C(NCCCN(CCCNC2=C(Cl)C(=O)c3ccccc3C2=O)C2=C(Cl)C(=O)c3ccccc3C2=O)C(=O)c2ccccc21,-88% (active),12.2%,-28.4% (active),38.5%,85.3%,74.7%,91.4%,88.3%,52.6%,11.7%,37.1%,12.4%,104%,72.9%,37.4%,47%,-59.1% (active),17.9%,10.8%,71.7%
O=C1c2ccccc2C(=O)c2c1oc1c2c(=O)[nH]c2ccccc21,82%,55.2%,124%,10.3%,97.2%,91%,92.7%,90.3%,112%,73.4%,44.7%,103%,113%,104%,79%,65.5%,79.7%,88.7%,56.1%,112%
CCC[S@@](=O)c1ccc2nc(NC(=O)OC)[nH]c2c1,107%,40.9%,89.2%,83.3%,95.2%,96.1%,88%,90.8%,57%,73.2%,68.3%,62.5%,82.6%,87.6%,82.2%,78.4%,83.3%,72.7%,90.2%,89.3%
